Measured values taken from PubChem BioAssay AID1508602 (The Scripps Research Institute Molecular Screening Center, 2020).
The campaign covered roughly 650,000 compounds. About 6,800 (1%) were called active. Only a selection was taken, and actives are over-represented in it overall. Values without a mark were called inactive. Rule as the data show it: active = activation above about 4.9%; inactive = the rest.

target: G-protein coupled receptor 151 (Homo sapiens) (UniProt Q8TDV0); experiment: activators of human GPR151, primary screen, cell-based, PathHunter beta-arrestin, luminescence (AID 1508602); settings: PathHunter beta-arrestin GPR151 cells, at 11.2 µM, stronger effect = higher value;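 also: 0% = median of compound wells and 100% = cells with positive control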
Sequence (Q8TDV0 whole entry, looked up): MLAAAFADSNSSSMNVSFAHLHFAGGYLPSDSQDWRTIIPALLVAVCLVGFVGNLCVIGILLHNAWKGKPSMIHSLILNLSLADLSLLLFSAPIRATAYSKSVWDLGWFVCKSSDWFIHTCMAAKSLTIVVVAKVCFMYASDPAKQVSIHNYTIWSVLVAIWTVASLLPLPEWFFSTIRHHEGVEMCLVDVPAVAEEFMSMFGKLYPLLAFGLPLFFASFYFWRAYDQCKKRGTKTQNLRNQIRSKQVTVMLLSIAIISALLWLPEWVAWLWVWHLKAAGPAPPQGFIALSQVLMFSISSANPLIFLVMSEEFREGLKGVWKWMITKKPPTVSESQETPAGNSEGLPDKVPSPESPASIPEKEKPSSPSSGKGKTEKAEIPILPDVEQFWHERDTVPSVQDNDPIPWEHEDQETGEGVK

| SMILES | activation |
| --- | --- |
| O=C1CCC(=O)NCC(=O)NCCOCCNC(=O)CN1 | -0.231% |
| CCCCc1ccc(NC(=O)COC(=O)c2ccc([N+](=O)[O-])o2)cc1 | -2.13% |
| CCOC(=O)C1=CN(Cc2ccc(Cl)cc2)C=C(C(=O)OCC)C1c1cc(Br)c(O)c(OC)c1 | 3.19% |
| CCc1cccc(C)c1NC(=O)/C=C/C(=O)O | 0.671% |
| O=C1NC(=O)c2cc(N3C(=O)c4cccc([N+](=O)[O-])c4C3=O)ccc21 | -0.912% |
| CCc1nnc(NC(=O)CSc2nc(C)cc(C)n2)s1 | -1.16% |
| CC1=C(C(=O)Nc2ccccc2C(F)(F)F)C(c2ccccn2)C2=C(CC(C)(C)CC2=O)N1 (stereo not given) | 0.421% |
| CC(=O)c1cccc(-c2cccc(C(=O)Nc3ccc(N4CCOCC4)cc3)c2)c1 | -0.102% |
| CNC(=O)C(NC(=O)c1ccc([N+](=O)[O-])cc1)C12CC3CC(CC(C3)C1)C2 (stereo not given) | 0.352% |
| CCOc1ccc(-n2c(C)cn3c4c(=O)n(CC(C)C)c(=O)n(C)c4nc23)cc1 | 0.368% |
| Cc1cc(C)c(/C=N/NC(=O)c2nnn(-c3nonc3N)c2CN(C)C)c(C)c1 | -0.818% |
| c1cnc(N2CCN(Cc3cccc4ccccc34)CC2)nc1 | 0.32% |
| COc1ccc(N2C(=O)CN(C(=O)c3cc(C(F)(F)F)[nH]n3)CC23CCCC3)cc1 | -0.225% |
| Cc1ccc(-c2csc(Nc3ccccc3)n2)c(C)c1 | 0.521% |
| COc1ccccc1Nc1nc(-c2ccc(Br)cc2)cs1 | -0.402% |
| COc1cc(/C=C/C(=O)O)ccc1OCc1ccccc1F | -0.0946% |
| CCOc1ccc(C2=C(C(=O)CC)Sc3nnc(CC)n3N2C(=O)CC)cc1 | -0.342% |
| O=C(Cn1cnc2c(cnn2-c2ccc(F)cc2)c1=O)NCCc1ccccc1 | 0.508% |
| CCC(=O)N1CCc2cc(S(=O)(=O)CCC(=O)Nc3ccc(C(=O)OC)cc3)ccc21 | 0.246% |
| COc1cccc(N(C(=O)c2csnn2)C(C(=O)NC(C)(C)C)c2ccc(F)cc2)c1 (stereo not given) | 0.396% |
| Cc1cc(C)cc(NC(=O)C(CC(C)C)NS(=O)(=O)c2ccc3c(c2)oc(=O)n3C)c1 (stereo not given) | 3.86% |
| FC(F)(F)c1cccc(CNc2ncnc3nc(N4CCOCC4)[nH]c23)c1 | 1.38% |
| Cc1cccc(Nc2nc(-c3ccc(I)cc3)cs2)c1 | -1.86% |

| SMILES | activation |
| --- | --- |
| CCOC(=O)C1=C(c2ccccc2)S/C(=C2/C(=S)C(C)(C)N(C(C)=O)c3cc(C)c(C)cc32)S1 | 1.9% |
| Cc1ccccc1-c1cccc(CN2CCC(=O)N(C)CC2)c1 | 0.112% |
| Nc1nnc(SCC(=O)OCC(=O)NCc2ccccc2)s1 | -1.05% |
| COC(=O)c1c(NC(=O)/C(C#N)=C/c2cccs2)sc2c1CCCC2 | -2.04% |
| Cc1ccccc1NC(=O)CCS(=O)(=O)c1ccc2c(c1)OCC(=O)N2 | -0.0759% |
| COC(=O)Cn1ncc2c3ccccc3n(Cc3cccc(Cl)c3)c2c1=O | 4.95% (active) |
| CCOc1ccc(NC(=O)N2CCN(CC)CC2)cc1 | 5.53% (active) |
| CCOC(=O)c1cc2cccnc2nc1C | 0.721% |
| COc1ccc(NC(=O)CCC(=O)N/N=C/c2ccccc2Cl)cc1 | 0.396% |
| N#CCCN1c2ccccc2Sc2ccc(C(F)(F)F)cc21 | 1.1% |
| CCOC(=O)C1=C(C)OC(N)=C(C#N)C1c1ccc2c(c1)OCO2 (stereo not given) | 0.198% |
| CCOc1ccc(CN2CCN(Cc3ccc4cc(F)ccc4n3)CC2CCO)cc1 (stereo not given) | -0.448% |
| COc1ccc2c(=O)c(C(=O)O)c[nH]c2c1 | -1.56% |
| Cc1ccc(CN2CCOCC2)c(C)c1 | 0.704% |
| CCOc1cccc(NC(=O)Cn2nc(-c3ccc4c(c3)OCCO4)ccc2=O)c1 | 8% (active) |
| COc1ccc(C(=O)c2snc(Nc3ccccc3)c2N)cc1 | 0.834% |
| CCCOC(=O)C1=C(C)NC(=O)NC1c1ccc(Br)cc1 (stereo not given) | 9.45% (active) |
| COc1cccc(C(=O)Nc2ccc(N3CCCC3=O)cc2)c1 | -9.98% |
| CCN(CC)C(=O)C1CCCN(c2ncc(C)c(Nc3ccc(N4CCOCC4)cc3)n2)C1 (stereo not given) | 0.13% |
| Cc1ccc(NC(=O)Cn2cc(-c3ccccc3)c(N3CCOCC3)n2)c(C)c1 | 4.93% (active) |
| COCCN1C(=O)c2ccc(C(=O)Nc3ccc(C(=O)O)cc3)cc2C1=O | -0.197% |
| CCCOc1ccc([N+](=O)[O-])cc1C=C1C(=O)NC(=O)NC1=O | 5.32% (active) |
| COCC(=O)NC(C)c1nnc(SCc2ccccc2C)n1C (stereo not given) | -0.733% |

| SMILES | activation |
| --- | --- |
| CCC(CC)C(=O)Nc1ccc(S(=O)(=O)Nc2ncccn2)cc1 | -0.125% |
| COC(=O)c1cnn2c1NCN(Cc1ccccc1Cl)C2 | 0.44% |
| O=C(Cn1nnc(-c2ccccc2)n1)N/N=C/c1c(O)ccc2ccccc12 | 1.41% |
| CCOC(=O)c1sc(NC(=O)CSc2nnc(-c3ccccc3)o2)c(C#N)c1C | -0.17% |
| CCCC(=O)Nc1ccc(S(=O)(=O)N(Cc2ccsc2)C2CC2)cc1 | 0.722% |
| CC(C)c1ccc(Nc2nccn3c(-c4cccc(CO)c4)cnc23)cc1 | 7.31% (active) |
| CC1=C(C(=O)OCCc2ccccc2)C(c2ccc(Br)cc2)NC(=O)N1 (stereo not given) | -1.85% |
| COc1ccc(-c2nnc(SCC(=O)Nc3ccc4c(c3)OCCO4)o2)cc1OC | 0.0025% |
| Cc1ccc(Nc2cc(C)nc3nncn23)cc1 | -0.458% |
| CN(Cc1ccccc1)C(=O)c1nc2ccc(-c3cn[nH]c3)cc2s1 | 5.86% (active) |
| CCC(=O)N(CCC(Cc1ccccc1)c1ccc2c(c1)OCO2)Cc1ccc(OC(C)C)cc1 (stereo not given) | 6.12% (active) |
| CCCc1cc(=O)[nH]c(SCC(=O)Nc2ccc(C(N)=O)cc2)n1 | -0.889% |
| Oc1oc(-c2cccc3ccccc23)nc1C=Nc1ccc2ccccc2c1 | -1.09% |
| COc1cc(/C=N/N=C2/NC(=O)CS2)ccc1OC(=O)c1ccccc1C | 10.4% (active) |
| COc1cccc(N2C(=O)NC(=O)/C(=C/c3ccc(OC)c(O)c3)C2=O)c1 | 4.48% |
| COc1cc(C=O)ccc1OCc1ccc(Br)cc1 | -0.687% |
| COc1ccc(-c2c(C)nn3c(NCCN(C)C)cc(C)nc23)cc1 | 0.306% |
| COc1ccc(CNC(=O)CSc2nnnn2C2CCCCC2)cc1 | -1.28% |
| COCCOC(=O)C1=C(N)OC2=C(C(=O)CC(C)(C)C2)C1c1ccc(F)c(F)c1 (stereo not given) | 0.277% |
| C[C@H]1Cc2c(COc3ccccc3)nc3c(c2CO1)CN(C(=O)NCc1ccco1)CC3 | 8.56% (active) |
| O=C(C(Cc1ccccc1)N1Cc2ccccc2C1=O)N1CCOCC1 (stereo not given) | -0.15% |
| Cc1cc2c(cc1C)NC(CC(=O)Nc1ccc(Cl)cc1Cl)C(=O)N2 (stereo not given) | -1.58% |
| Cc1nn(C)c(C)c1-c1nc2ncnc(NCCO)c2[nH]1 | 7.4% (active) |

| SMILES | activation |
| --- | --- |
| FC(F)(F)c1ccc(Cn2cnc3c(NCc4cccc(C(F)(F)F)c4)nc(Nc4ccc(N5CCOCC5)cc4)nc32)cc1 | 5.04% (active) |
| Cc1cccc(C(=O)OCC(=O)NC(=O)NCc2ccccc2)c1C | 0.774% |
| CC(/C=N\NC(=O)CSc1nc(C)cc(C)n1)=C\c1ccccc1 | 9.38% (active) |
| CCN(CC)S(=O)(=O)c1ccc(NC(=O)c2ccc(F)cc2)cc1 | -0.476% |
| O=C(NCCN1CCOCC1)c1cncc(-c2ccccc2)c1 | -0.0692% |
| CCOC(=O)c1sc(=S)n(-c2ccc(Br)cc2)c1N | -1.26% |
| Cc1ccc(NCC(=O)N/N=C\c2ccc(I)o2)cc1 | 5.65% (active) |
| Cc1cccc(NC(=O)CN2C(=O)S/C(=C\c3ccc(Br)s3)C2=O)c1 | 1.12% |
| Nc1nc(SCc2cccc3ccccc23)c2[nH]cnc2n1 | -0.0695% |
| O=[N+]([O-])c1ccc2ncnc(Nc3cccc(C(F)(F)F)c3)c2c1 | 5.31% (active) |
| CCOC(=O)c1c(NC(=O)c2cc(S(N)(=O)=O)c(Cl)cc2Cl)sc2c1CCC(C)C2 (stereo not given) | 0.0074% |
| COc1cccc(N2CCN(c3ncnc4c3c(-c3ccccc3)cn4-c3ccccc3)CC2)c1 | 1.89% |
| COc1ccc(OC)c(NC(=O)CN(c2cccc(C)c2C)S(C)(=O)=O)c1 | 5.98% (active) |
| COc1ccc(-c2cnn3ccc(Nc4ccc(O)cc4)nc23)c(OC)c1 | -0.387% |
| CCN1/C(=C/c2ccc3cc(C)ccc3[n+]2CC)Sc2ccc(OC)cc21 | 1.84% |
| CCCOC(=O)COc1ccc2c(C)cc(=O)oc2c1 | -0.0136% |
| CCCCCCOC(=O)c1cc(C(=O)OCCCCCC)c(C)nc1C | 6.55% (active) |
| CCN(CC)CCCNCC(=O)Nc1ncc(C)s1 | -1.43% |
| COc1ccc(NC(=S)NCc2cc(C)n(C)n2)cc1OC | 2.25% |
| CCOC(=O)c1c(NC(=O)c2nn3c(C(F)(F)F)cc(-c4ccc(OC)cc4)nc3c2Cl)sc2c1CCCC2 | 0.0805% |
| COc1cc(Cl)c(C)cc1NC(=O)Cn1cnc2sc(C)c(C)c2c1=O | 0.0902% |
